# Shiga toxin inh: A qHTS for Small Molecule Inhibitors of Shiga Toxin | Vero cells, Shiga toxin protein synthesis inhibition reporter | inhibition, % at 38.7 µM | hit rate 9.2% among 290,000 | AID 2315, 2010; in the data active = inhibition mostly above about 28%, no sharp cut-off; inactive = mostly below about 43%; note: 0% is about no effect
# SARS PLpro yeast: qHTS of Yeast-based Assay for SARS-CoV PLP. hit rate 0.19% among 330,000. AID 485353, 2010. Potency, µM (titrated, usually from 32.9 µM), for the others: top-dose activity, positive = growth rescue, hits mostly activators. S. cerevisiae expressing SARS-CoV PLpro, growth rescue; note: potency is the fitted concentration of half-maximal effect; 0% is about no effect; nearly all actives have a fitted effect of over 55% in size
# Pf growth 48h: Primary qHTS for delayed death inhibitors of the malarial parasite plastid, 48 hour incubation; Potency, µM (highest dose often 28.7 µM), for inactives: top-dose activity change, negative = inhibition, hits mostly inhibitors; hit rate 5.9% among 310,000; P. falciparum luciferase growth in erythrocytes, 48 h; AID 504832, 2011; active = well fitted inhibition curve with a large enough effect; inconclusive = small, poorly fitted or top-dose-only effect, or another doubt; inactive = no such curve, though single readings can be large or run the other way; note: potency is the fitted concentration of half-maximal effect; % is set by controls: 0 for no effect and ±100 for the full control effect
#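 First compound was added to culture medium, then infected red cells at 0.1% parasitemia and 2% hematocrit (final). After incubation at 37 C under 5% CO2, luciferase detection reagent was dispensed and light output recorded.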
# Pf growth 96h: Primary qHTS for delayed death inhibitors of the malarial parasite plastid, 96 hour incubation; P. falciparum luciferase reporter growth, 96 h; Potency, µM (highest dose often 28.7 µM), inactives show top-dose activity change, negative = inhibition, usual class: inhibitors; hit rate 6.9% among 320,000; AID 504834, 2011; active = well fitted inhibition curve with a large enough effect; inconclusive = small, poorly fitted or top-dose-only effect, or another doubt; inactive = no such curve, though single readings can be large or run the other way; note: potency is the fitted concentration of half-maximal effect; % is set by controls: 0 for no effect and ±100 for the full control effect
#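 P. falciparum expressing integrated firefly luciferase grown in erythrocytes (2% hematocrit, 0.05% parasitemia final) with compounds for 96 hours at 37 C, 5% CO2. Growth inhibition read as loss of luminescence after adding luciferase detection reagent.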
# NS1 function inh: qHTS Assay for Inhibitors of Influenza NS1 Protein Function; Potency, µM (top dose mostly 46.1 µM), without a hit: at the highest dose activity, positive = more growth; hit rate 0.4% among 270,000; note: potency is the fitted concentration of half-maximal effect; actives are rising curves; nearly all actives have a fitted effect of over 50% in size
#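 Read-out: OD600 growth recovery of NS1-expressing budding yeast. Cells grown overnight at 30C in -URA glucose medium, washed, resuspended and diluted 1:100 in 2% galactose assay medium, pH 6.0. Same strain lacking NS1 served as positive control.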
# Cycloheximide cs: Cycloheximide Counterscreen for Small Molecule Inhibitors of Shiga Toxin; cell reporter, cycloheximide protein synthesis inhibition counterscreen; max response, %; hit rate 12% among 300,000; AID 2314, 2010; in the data active = max response mostly above about 13%, no sharp cut-off; inactive = mostly below about 14%; note: read at 38.3 µM for the half of the compounds with a filed dose; 0% is about no effect
# The depositor's hits bear a star; i = inactive; ? = inconclusive; · = no result given; [ ] = remark or other dose. Most compounds without a hit are left out; they make up all but 21% or so of the library. Unless noted, calls come from the whole dose curve.
SMILES,Shiga toxin inh,SARS PLpro yeast,Pf growth 48h,Pf growth 96h,NS1 function inh,Cycloheximide cs
CC(NC(=O)COc1ccc(S(=O)(=O)N2CCOCC2)cc1)c1ccccc1 (stereo unspecified),·,0%,?,?,·,·
CN(C)c1ccc(C(=S)N2CCN(S(=O)(=O)c3ccccc3)CC2)cc1,4,8%,-17%,-10%,5%,11
CNC(=O)c1c(Cl)cnn1-c1ccc(C)cc1,55*,1%,71%,221%,4%,21*
C=C(C)C(=O)Nc1ccc(OC(F)(F)C(F)F)c(NC(=O)C(=C)C)c1,-11,-2%,-20%,22%,-1%,-4
CC(=O)Nc1ccc(S(=O)(=O)NC2CC2)cc1,·,2%,-5%,-10%,11%,-3
Cc1ccc(S(=O)(=O)NC(=O)CSc2nc3ccccc3s2)cc1,-10,-2%,-9%,0%,16%,2
COCCCNC(=O)Cn1ccc(NC(=O)OCc2ccccc2)nc1=O,·,4%,51%,27%,·,·
COc1ccc(NS(=O)(=O)c2cc(NC(=O)c3cc(=O)c4ccccc4o3)ccc2OC)cc1,20,-1%,8.3µM*,?,·,10
COc1ccc(NC(=O)N2CCN(C(=O)C(Cc3ccc(F)cc3)NC(C)=O)CC2)cc1 (stereo unspecified),35,-1%,4%,27%,0%,9.7*
COc1ccc(C(=O)NC2CCN(C(=O)Nc3ccccc3Cl)CC2)cc1,20,-1%,?,13%,·,8
Cc1c(C(=O)NCCC2=CCCCC2)sc2ncnc(N3CCCCC3C)c12 (stereo unspecified),4,-19%,?,2.6µM*,-15%,-6
O=[N+]([O-])c1ccccc1N/N=C/c1c[nH]c2ccccc12,88*,-3%,123%,371%,-3%,67*
Cc1ccc(/C=N/N2C(=O)C3C(C2=O)C2C=CC3C23CC3)o1 (stereo unspecified),14,-14%,22%,-3%,-5%,18*
CS(=O)(=O)c1ccc2nc(NC(=O)CC3CCCC3)sc2c1,53*,-1%,?,15%,4%,24*
CN(CC(=O)Nc1ccc(F)cc1)C(=O)COC(=O)c1ccc(-c2ccccc2)cc1,·,-4%,48%,88%,·,·
CCCN1C(=O)c2cc(C(=O)Nc3ccccc3CC)ccc2C1O (stereo unspecified),-6,-3%,·,10µM*,5%,-5
CCOc1ccc(Nc2nc(-c3cccnc3)cs2)cc1,57*,13%,48%,-4%,-5%,40*
O=C(Cc1ccc(S(=O)(=O)N2CCOCC2)s1)Nc1cc(Cl)ccc1Cl,·,0%,13µM*,?,·,·
CCOC(=O)c1cnc(-n2nc(C)cc2C)nc1Nc1ccc(O)cc1,-4,-1%,?,2.6µM*,4%,4
Cc1cc(C)c(NC(=O)Cn2cc3c(n2)CCCC3)c(C)c1,-3,-1%,8%,5%,-5%,1
Cc1c(C(=O)N2CCc3ccccc3C2)sc2nc(-c3ccccc3)cn12,45*,-18%,?,?,-41%,27*
O=C(NCCC1=CCCCC1)c1cc(COc2ccc(F)cc2Cl)on1,15,-2%,4%,?,-11%,-2
CCN(CC)c1ccc(/C=N/NC(=O)c2ccc3c(c2)OCCO3)cc1,115*,-6%,?,5%,-47%,58*
O=C1CC(NNc2ccccc2)C(=O)N1c1ccc(N2CCCCC2)cc1 (stereo unspecified),6,-1%,10%,-31%[1.15 µM],10%,10
CCOC(=O)/C(=N\O)C1=NC(C)(C)Cc2ccccc21,-5,-5%,11%,-28%,1%,-1
SMILES,Shiga toxin inh,SARS PLpro yeast,Pf growth 48h,Pf growth 96h,NS1 function inh,Cycloheximide cs
CC(=O)Nc1ccc(C2Nc3cc(C)c(C)cc3NC3=C2C(=O)CC(C)(C)C3)cc1 (stereo unspecified),40*,3%,6%,8.3µM*,-20%,36*
CCCNC(=S)NNC(=O)c1cc(-c2cccnc2)nc2ccccc12,8,2%,-2%,?,9%,-2
COc1ccc(NC(=S)NNC(=O)OC(C)(C)C)cc1OC,-24,11%,·,8%,0%,-1
CC(=O)c1c(C)[nH]c(C(=O)OCC(=O)N2CCN(S(=O)(=O)c3ccc(C)cc3C)CC2)c1C,-13,25%,·,8.3µM*,-1%,-5
CCc1cc(=O)oc2cc(OCC(=O)N(CC)CC)c(Cl)cc12,3,17%,·,10µM*,-1%,5
O=C(NC1CC1)c1cc2c(F)cccc2s1,24,-2%,26%,36%,-9%,33*
O=C(OCC(=O)c1c[nH]c2ccccc12)C1=COCCO1,74*,0%,-18%,56%,-6%,37*
Cc1cccc(NC(=O)c2ccc3c(c2)CCN3S(C)(=O)=O)c1,47*,-9%,2%,9%,-9%,29*
CC[C@@]1([C@@H]2O[C@@H]([C@H]3O[C@@](O)(CO)[C@H](C)C[C@@H]3C)C[C@@H]2C)CC[C@@H]([C@]2(C)CCC3(C[C@H](O)[C@@H](C)[C@@H]([C@@H](C)[C@@H](OC)[C@H](C)C(=O)O)O3)O2)O1 (stereo partly specified),10,·,·,·,·,-1
CCCNC(=O)C1(O)c2cc(Br)ccc2NC(=O)N1c1ccc(Cl)cc1 (stereo unspecified),-16,-1%,2%[0.00184 µM],31%,1%,-5
O=C(Nc1cccc(O)c1)c1cccc(S(=O)(=O)N2CCCCCC2)c1,44*,8%,4%,2%,5%,23*
Cc1c(NC(=S)N/C(=N/S(=O)(=O)c2ccc(Cl)cc2)c2ccccc2)c(=O)n(-c2ccccc2)n1C,8,1%,?,-4%,0%,1
O=C(Cc1ccc(Br)cc1)N1CCOCC1,23,-2%,0%,?,-3%,11*
O=NNc1nc2ccccc2n1Cc1ccccc1,11,3%,?,13µM*,1%,-4
CCOC(=O)[C@@H]1[C@H]2COc3ccc(Br)cc3[C@@H]2N2C(=O)N(c3ccc(OC)cc3)C(=O)[C@@]12C,·,6%,·,·,·,·
O=C(Cc1ccccc1[N+](=O)[O-])NCCSCc1c(F)cccc1Cl,40,0%,-9%,-4%,-1%,40*
O=C(Nc1sc2c(c1C(=O)O)CCC2)c1ccc(F)cc1,37*,-11%,68%,21%,-4%,8
COc1ccc(-c2csc(N(CCCN(C)C)C(=O)c3ccc(C(C)(C)C)cc3)n2)cc1,-3,-6%,13µM*,16%,15%,-5
O=C(Nc1cccnc1)c1ccc(S(=O)(=O)N2CCCCCC2)cc1,-13,1%,·,?,-12%,-4
COc1cc(/C=C2/C(=O)N(c3ccc(Br)cc3)N=C2C)cc([N+](=O)[O-])c1O,-13,1%,22%,43%,5%,-3
CC(C)C(=O)Nc1c2c(nn1-c1ccc(F)cc1)CS(=O)(=O)C2,-4,-1%,0%,47%,3%,-5
COc1ccc(CNC(=O)C(C)OC(=O)c2cccc(N(C)C)c2)cc1 (stereo unspecified),·,-6%,·,·,·,·
Cc1ccc2cc(C(c3nnnn3CC3CCCO3)N3CCCC4(CCCCC4)C3)c(=O)[nH]c2c1 (stereo unspecified),·,·,·,·,-12%,·

# Screening results as filed in PubChem.
